# PNC assembly inh: inhibitors of perinucleolar compartment assembly | activity change (PNC), negative = inhibition, % at 10 µM | PC3M PTB-GFP, PNC prevalence imaging, 16 h; active compounds read low | 140,000 compounds, 3.1% hits;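 active = readout at or below -70, meaning at least 70% loss of cells showing the perinucleolar compartment, a nuclear body marking cancer cells; inconclusive = readout between -30 and a set limit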;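 also: plate controls were DMSO wells for no effect and camptothecin positive control wells for full effect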
#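 Compounds are pinned in duplicate onto adhered PC3M cells stably expressing GFP-tagged PTB and incubated 16 h at 37 C. Cells are then fixed, nuclei stained with Hoechst, and PNC-positive cells counted.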
# ALOX15B inhib: 15-hLO-2 (ALOX15B) enzyme inhibition | purified 15hLO-2, xylenol orange hydroperoxide absorbance | Potency, µM (top dose mostly 57.1 µM), inactives show at the top dose activity change, negative = inhibition, usual class: inhibitors | AID 881 | O15296 | 110,000 compounds, 0.56% hits; also: potency is read from the fitted curve at half-maximal effect; nearly all actives have a fitted effect of over 60% in size
#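 Screening format was qHTS against 50 nM purified 15hLO-2 in Hepes pH 7.5 with detergent. Activity follows hydroperoxide formation from 45 uM arachidonic acid, measured as 573:405 nm absorbance ratio of the ferric-xylenol orange complex.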
# 12-hLO inh: 12-hLO (ALOX12) enzyme inhibition; P18054; purified 12-hLO, xylenol orange hydroperoxide absorbance; Potency, µM (doses to about 57.1 µM), for the others: at the top dose activity change, negative = inhibition, hits mostly inhibitors; 150,000 compounds, 0.12% hits; AID 1452; also: potency is read from the fitted curve at half-maximal effect; nearly all actives have a fitted effect of over 55% in size
# Target sequence (P18054 whole entry, looked up): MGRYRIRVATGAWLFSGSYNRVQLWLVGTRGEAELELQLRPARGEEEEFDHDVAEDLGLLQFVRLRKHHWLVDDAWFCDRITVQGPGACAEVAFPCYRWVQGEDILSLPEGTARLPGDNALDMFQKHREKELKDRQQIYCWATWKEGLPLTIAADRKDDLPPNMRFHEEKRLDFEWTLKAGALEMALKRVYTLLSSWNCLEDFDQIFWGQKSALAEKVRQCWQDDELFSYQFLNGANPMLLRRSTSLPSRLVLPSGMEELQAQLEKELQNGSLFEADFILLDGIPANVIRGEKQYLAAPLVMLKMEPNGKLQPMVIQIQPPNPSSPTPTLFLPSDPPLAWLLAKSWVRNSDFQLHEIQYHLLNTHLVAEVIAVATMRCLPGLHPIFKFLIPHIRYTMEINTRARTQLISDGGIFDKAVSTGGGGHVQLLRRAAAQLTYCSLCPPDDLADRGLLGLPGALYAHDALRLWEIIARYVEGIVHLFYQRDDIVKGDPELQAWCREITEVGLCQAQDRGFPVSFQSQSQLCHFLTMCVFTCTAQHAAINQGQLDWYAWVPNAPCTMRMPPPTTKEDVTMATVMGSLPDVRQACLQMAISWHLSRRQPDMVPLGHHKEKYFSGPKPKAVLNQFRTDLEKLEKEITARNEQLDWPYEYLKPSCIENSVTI
#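 Xylenol orange chromogenic assay: hydroperoxide from 12hLO oxidises Fe(II), giving red-shifted Fe(III)-XO absorbance. Conditions: 150 nM enzyme, 40 uM arachidonic acid, 25 mM Hepes pH 7.0, 0.01% Triton X-100, 30 min, room temperature.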
# IMPase inh: cell-permeable inhibitors of inositol monophosphatase (IMPase). 120,000 tested, under 10 active. inhibition (IP1 accumulation), % at 46.1 µM. CHO-M1 cells, IP1 accumulation, HTRF TR-FRET ratio; active = well fitted curve in the direction sought with a large enough effect in the signal ratio, not every such curve was filed as active; inconclusive = small, poorly fitted or top-dose-only effect, or a change in a side signal; inactive = no such curve, though single readings can be large or run the other way; the % refers to the signal ratio;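 also: cells stimulated with carbachol in lithium chloride buffer; plate controls were DMSO basal wells for no effect and reference inhibitor wells for full effect; higher means more IMPase inhibition seen as more IP1 and lower FRET ratio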
#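 Measured: the HTRF emission ratio (665/620 nm) plus the 620 nm donor channel, each fitted to the Hill equation to give AC50. Cells were CHO-M1 given compounds up to 46 uM and a 30 min carbachol stimulation at 37C.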
# IMPase Li inh: membrane-permeable IMPase blocker, potentiated with lithium; Potency, µM (titrated, usually from 59.4 µM), for inactives: at the top dose activity, negative = IMPase inhibition, actives largely listed as inhibitors; 210,000 compounds, 0.35% hits; CHO-M1 cells, IP1 TR-FRET (IP-One), carbachol + lithium;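 also: IP1 builds up when IMPase is blocked and the TR-FRET signal falls; potency is read from the fitted curve at half-maximal effect; plate controls were basal vehicle for no effect and high inhibitor control for full effect; nearly all actives have a fitted effect of over 50% in size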
#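 Lithium-sensitised IP1 accumulation assay; M1-expressing CHO cells treated 30 min at 37C with compound. Competitive antibody detection by time-resolved FRET followed a 10 min room-temperature lysis step.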
# The depositor's hits bear a star; ? = inconclusive; nt = no result shown; [ ] = dose if it differs, or a comment. Shown is part of a subset that was picked to be rich in hits. Unless noted, calls follow the shape of the dose curve; as a rule, active = well fitted curve in the direction sought with a large enough effect; inconclusive = small, poorly fitted or top-dose-only effect, or another doubt; inactive = no such curve, though single readings can be large; an effect the other way counts as inactive or inconclusive. Unless noted, % is scaled to controls: 0 for no effect and ±100 for the full control effect.
SMILES,PNC assembly inh,ALOX15B inhib,12-hLO inh,IMPase inh,IMPase Li inh
CC(=O)c1ccc(N2CCN(C(=S)Nc3ccccc3F)CC2)cc1,3,nt,0%,-6,nt
COC(=O)c1ccccc1NC1=C/C(=N\S(=O)(=O)c2cccs2)c2ccccc2C1=O,-22,-22%,-7%,15,46%[38.3 µM]
Cc1ccc(NC(=O)c2cn(CCC#N)nc2-c2cccs2)c([N+](=O)[O-])c1,-112*,nt,-8%,-11,7%
O=C(C1=C(O)C(=O)N(c2ncccn2)C1c1ccc(Cl)c(Cl)c1)c1ccco1 (stereo not given),?,?,?,8,?
COC(=O)c1c(-c2ccccc2)csc1NC(=O)c1c(-c2ccccc2)noc1C,-112*,nt,-2%,4,6%
O=C(Nc1ccccc1)c1cnc2ccccc2n1,-114*,nt,1%,nt,-6%
CCCCOc1ccc(C(=O)C(CN2CCOCC2)c2ccccc2)cc1 (stereo not given),?,nt,-1%,18,6%
O=S(=O)(CC(CN1CCCC1)N1CCCC1)c1ccc2ccccc2c1 (stereo not given),-100*,nt,1%,-6,9%
CCN(CC)CCn1cnc2c([nH]c3cccc(OC)c32)c1=O,30,6%[11.4 µM],3%,-11[1.84 µM],-20%[38.3 µM]
CCC1(C)Cc2nc3[nH]c(=S)n(-c4ccc(C)cc4)c(=O)c3cc2CO1 (stereo not given),-15,nt,4%,8,8.9µM*
CCOC(=O)c1ccc(NC(=O)COC)cc1,-89*,0%,1%,3,4%[38.3 µM]
COc1cc(-c2noc(CCCC(=O)NCc3ccco3)n2)cc(OC)c1OC,-100*,nt,-2%,-1,5%
COC(=O)c1cc2cc(NS(=O)(=O)c3ccc(C)cc3)ccc2s1,-100*,nt,-19%,-8,6%
C=CC(C1=CC(=O)C(OC)=CC1=O)c1ccc(O)cc1 (stereo not given),nt,?,-12%,nt,2%
O=C(NCCc1c[nH]c2ccccc12)C(F)(F)F,6,-5%,-8%,-1,6%[38.3 µM]
CC1=C(C(=O)Nc2ccccc2)C2(CCCCC2)C(C(N)=O)C(=S)N1 (stereo not given),9,nt,-1%,nt,-3%
Clc1ccc2nnnc(-c3ccccc3)c2c1,-98*,nt,-4%,nt,1%
O=S(=O)(Nc1cc(Sc2cccc3cccnc23)c(O)c2ccccc12)c1ccccc1,-103*,nt,-5%,nt,12%
Cc1cc(=O)oc2cc(OCC(=O)NCc3ccco3)ccc12,-100*,nt,5%,-6,1%
CCN(CC)Cc1c(O)ccc2c(C)c(CC(=O)OC)c(=O)oc12,1,2%,8%,-23,10µM*
COC(=O)c1c[nH]n2c(=O)c(Cl)c(C)nc12,-113*,nt,-1%,nt,-1%
N#C/C(=C\c1ccc(O)c(O)c1)C(=O)OCCc1cccs1,nt,13µM*,?,2,13%
O=c1c2c(-c3cccs3)csc2[nH]c(=S)n1-c1ccccc1,?,?,-8%,?,10µM*
O=C(N1CCCCCC1)n1c(Cc2ccccc2)nc2ccccc21,-119*,nt,1%,2,10%
COc1ccc(-c2cc3c(=O)n(CC(=O)NC4CCN(Cc5ccccc5)CC4)ncn3n2)cc1,-90*,11%,-7%,2,19%[38.3 µM]
SMILES,PNC assembly inh,ALOX15B inhib,12-hLO inh,IMPase inh,IMPase Li inh
COc1cccc(Cn2c(=O)cnc3cnc(OC)nc32)c1,nt,-14%,nt,nt,-1%
CCOC(=O)C1CCN(CC(O)COc2ccc(C(C)(C)CC)cc2)CC1 (stereo not given),-81*,25%,-9%,7,20%[38.3 µM]
O=C(N/N=C/C(Br)=C\c1ccccc1)c1n[nH]c2c1CCC2,?,6%,3%,16,33%[38.3 µM]
C=CC1=C2C=C(C3CC3)N(CCCCO)C=C2C(=O)C(C)(OC(=O)c2ccco2)C1=O (stereo not given),nt,nt,-1%[11.4 µM],nt,3%
COc1cc(/C=C2\SC(c3ccc(C)cc3)=NC2=O)ccc1O,-95*,?,-11%,39,28%
CCCCCCCCCCCCC/C=C\[C@@H](O)[C@@H](N)CO,nt,39%,2%,2,17%
CCOC(=O)c1sc(NC(=O)C(C)Sc2nc(-c3ccccc3)cc(C(F)(F)F)n2)c(C(=O)OC)c1C (stereo not given),nt,nt,nt,-6,nt
Cc1nc(CCNC(=O)Cc2ccc(F)cc2)cs1,-14,-1%,2%,-6,31%[38.3 µM]
C=C(C)[C@H]1CC[C@]2(CO)CC[C@]3(C)[C@@H](CC[C@H]4[C@@]5(C)CC[C@@H](O)C(C)(C)[C@@H]5CC[C@@]43C)[C@H]12,nt,3%[25.6 µM],0%[25.6 µM],6[20.6 µM],-8%
CCOC(=O)C1=C(C)N=C2c3ccccc3C(=O)C2C1c1ccc(Cl)cc1 (stereo not given),-30,-14%,-12%,11,20%[38.3 µM]
CCC(=O)Nc1cnc(NC(=O)c2cccc(F)c2)cc1C,-100*,nt,-4%,2,0%
c1ccc(-c2nnnc3ccccc23)cc1,?,nt,0%,nt,7%
O=C(O)c1ccccc1Nc1ccccc1C(=O)O,?,-4%,5%,1,-4%[38.3 µM]
CC(=O)n1c(COS(C)(=O)=O)nc2ccccc21,nt,12%[11.4 µM],-1%[11.4 µM],nt,-5%
Nc1c(N=Nc2ccc(-c3ccc(N=Nc4cc(S(=O)(=O)O)c5ccccc5c4N)cc3)cc2)cc(S(=O)(=O)O)c2ccccc12,nt,3.2µM*,?,nt,10%
Cc1ccc(-n2sc3ccccc3c2=O)cc1S(=O)(=O)N1CCCCC1,?,0.63µM*,3.2µM*,5,9%[38.3 µM]
CCN1C(=O)C(O)(CC(=O)c2ccc(-n3cccc3)cc2)c2ccccc21 (stereo not given),-100*,nt,1%,-5,8%
COc1ccc2nc(NC(=O)c3cccc(OCc4c(C)noc4C)c3)sc2c1,-91*,-15%,?,9,?
COC(=O)c1cc(O)c(OCc2ccccc2)c(O)c1,-85*,-5%,-3%,-1,17%[38.3 µM]
CC(C)CN1CC[C@@]2(CCCN(C(=O)c3ccco3)C2)C1,nt,1%,0%,nt,7%
CCC(C)NC(=O)CSc1nc(-c2ccc(F)cc2)cc(C(F)(F)F)n1 (stereo not given),nt,nt,nt,-2,nt
Cc1cccc(-c2noc(-c3cc4ccccc4oc3=O)n2)c1,-106*,-10%,0%,-5,-4%[38.3 µM]
CCOC(=O)/C(C#N)=C1/C=CN(C)C=N1,7,-1%,-5%,2,-15%[38.3 µM]
O=c1c2ccccc2nc(SCc2ccc([N+](=O)[O-])cc2)n1-c1ccccc1,37,-15%,-1%,2,3%[38.3 µM]
CCCOc1ccc(C(=O)N2CCCC2C(=O)O)cc1 (stereo not given),36,3%,1%,5,12%[38.3 µM]
Cc1cccc(C)c1-n1c(C)cc(/C=N/NC(N)=S)c1C,21,20µM*,?,10,14%[38.3 µM]
N#C/C(=C\c1ccc(O)c(O)c1)C(=O)c1ccc(O)c(O)c1,nt,-29%,?,?,44%
